# LDHA block: inhibitors of human lactate dehydrogenase A | activity change, % (values are at about 110 or 230 µM) | actives 0.15% (n = 480,000) | purified LDHA, NADH/diaphorase-resazurin fluorescence; active compounds read low; in the data active = activity change below about -30%; inconclusive = mostly about -25% to -30%;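 also: plate controls were DMSO wells for no effect and wells without enzyme for full effect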
#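 Remaining NADH was detected by diaphorase (0.133 mg/mL) converting 37 µM resazurin to fluorescent resorufin, read at 0 and 20 minutes. The preceding 5-minute room-temperature reaction used 2 nM LDHA, 0.2 mM sodium pyruvate and 0.06 mM NADH at pH 7.4.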
# TDP1 cell noCPT: qHTS for Inhibitors of human tyrosyl-DNA phosphodiesterase 1 (TDP1): qHTS in cells in absence of CPT | DT40 Tdp1-/- hTDP1 cells, no CPT, ATP luminescence, 48 h | Potency, µM (titrated, usually from 46.2 µM), inactives show at the highest dose activity change, negative = growth inhibition, actives largely listed as inhibitors | actives 15% (n = 420,000); also: potency is read from the fitted curve at half-maximal effect; nearly all actives have a fitted effect of over 55% in size
#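 Chicken DT40 Tdp1-/- cells complemented with human TDP1, screened without camptothecin (DMSO vehicle only), 400 cells/well. Compounds pin-transferred, cells incubated at 37 °C for at least 48 hr. Growth read as ATP-dependent luminescence (CellTiter-Glo, 30 min at RT).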
# IL-1B inflam inh: inhibitors of inflammasome signaling (IL-1 beta secretion). activity change, % at 57.5 µM. actives 4.7% (n = 360,000). THP-1 LPS/ATP IL-1B secretion, AlphaLISA, 16 h; active compounds read low. AID 743279; in the data active = activity change below about -50%; inconclusive = mostly about -30% to -49%
#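 Secreted IL-1B measured by AlphaLISA bead assay after 16 h compound exposure of THP-1 cells; compounds (final up to 57.5 uM) added 1 h before LPS (250 ng/mL) and ATP (1.25 mM) stimulation; lower signal means less secretion.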
# VP16 counter: Gal4-VP16 reporter inhibition counter-screen | AID 2546 | actives 3.5% (n = 310,000) | Drosophila S2 Gal4-VP16 UAS-luciferase, luminescence, 20 h | Potency, µM (series often up to 53.6 µM), inactives show at the highest dose activity, negative = inhibition, actives largely listed as inhibitors;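 also: Gal4-VP16 expression switched on by copper sulfate through the metallothionein promoter; potency is read from the fitted curve at half-maximal effect; nearly all actives have a fitted effect of over 50% in size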
# RORg inh: blocks mouse ROR gamma transcriptional activity. P51450. actives 5.4% (n = 310,000). AID 2551. Drosophila S2 Gal4-RORgamma UAS-luciferase reporter, 20 h. Potency, µM (series often up to 53.6 µM), without a hit: at the top dose activity change, negative = inhibition, actives largely listed as inhibitors; also: potency is read from the fitted curve at half-maximal effect; nearly all actives have a fitted effect of over 60% in size
# Target sequence (P51450 whole entry, looked up, the tested form may be a part): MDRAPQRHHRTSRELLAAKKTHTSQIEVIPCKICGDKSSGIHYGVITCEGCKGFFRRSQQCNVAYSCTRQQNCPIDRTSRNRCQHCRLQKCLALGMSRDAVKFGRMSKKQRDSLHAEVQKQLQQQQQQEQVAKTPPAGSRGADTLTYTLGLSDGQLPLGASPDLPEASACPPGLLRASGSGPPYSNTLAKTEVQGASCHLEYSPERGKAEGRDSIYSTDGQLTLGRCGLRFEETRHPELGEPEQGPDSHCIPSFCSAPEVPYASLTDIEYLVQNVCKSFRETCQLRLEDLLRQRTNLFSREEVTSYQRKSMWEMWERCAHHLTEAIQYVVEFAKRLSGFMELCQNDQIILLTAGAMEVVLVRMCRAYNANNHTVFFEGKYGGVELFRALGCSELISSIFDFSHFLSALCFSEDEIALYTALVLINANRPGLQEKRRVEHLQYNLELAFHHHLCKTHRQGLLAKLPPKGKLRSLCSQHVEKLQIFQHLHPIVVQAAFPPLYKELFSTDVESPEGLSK
#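 Stable Schneider cell line, Gal4 DNA-binding domain fused to ROR gamma, UAS-luciferase. Cmpd 1 hr RT → CuSO4 700 uM final → 20 hr RT → luciferase reagent 10 min → luminescence.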
# TDP1 cell CPT: growth inhibition of DT40 Tdp1-/-;hTDP1 cells with camptothecin (screen for TDP1 inhibitors) | chicken DT40 Tdp1-/-;hTDP1 cells + 20 nM CPT, ATP luminescence, 48 h | AID 686979 | Potency, µM (series often up to 46.2 µM), without a hit: at the highest dose activity change, negative = growth inhibition, actives largely listed as inhibitors | actives 12% (n = 420,000); also: potency is read from the fitted curve at half-maximal effect; nearly all actives have a fitted effect of over 55% in size
#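 Cell growth measured by CellTiter-Glo luminescence after a minimum 48 h, 37 C compound exposure with 20 nM CPT in Tdp1-knockout DT40 cells stably expressing hTDP1, seeded 400/well; qHTS titration format.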
# Numbers without * were called inactive; ? = inconclusive; / = no result given; ! = not active in a repeat; [ ] = dose if it differs, or a comment. Compounds with a hit are over-represented: about 18% of the library has one in this group of screens. Unless noted, calls follow the shape of the dose curve; as a rule, active = well fitted curve in the direction sought with a large enough effect; inconclusive = small, poorly fitted or top-dose-only effect, or another doubt; inactive = no such curve, though single readings can be large; an effect the other way counts as inactive or inconclusive. Unless noted, % is scaled to controls: 0 for no effect and ±100 for the full control effect.
SMILES,LDHA block,TDP1 cell noCPT,IL-1B inflam inh,VP16 counter,RORg inh,TDP1 cell CPT
COc1ccc(OC)c(/C=C/C(=O)Nc2cccc(S(=O)(=O)N3CCCC3)c2)c1,-4.8,29.1µM*,-18.7,15.3%,22.2%,23.1µM*
COc1cccc(OCC(O)CN2CCN(c3ccccc3)CC2)c1 (configuration not stated),-1.9,24.3%,11.8,8.2%,-5.6%,1.0%
Cc1cc(NC(c2ccc(Cl)cc2)c2ccc3cccnc3c2O)no1 (configuration not stated),-0.3,4.61µM*,89.0,2µM*,0.794µM*,4.11µM*
COc1ccc(NC(=O)N(CCc2ccccc2)Cc2cc3c(C)cc(C)cc3[nH]c2=O)cc1,-2.4,?,-14.2,9.3%,14.6%,?
O=c1c(O)c(-c2ccccc2)oc2cccc(O)c12,/,?,/,7.94µM*,3.98µM*,?
O=[N+]([O-])c1cccc(-c2ccc(/C=N/NC(=S)Nc3ccccc3)o2)c1,-5.5,-24.4%,3.5,2.51µM*,0.0891µM*,-14.4%
CCOC(=O)c1cnc2ccc(OCC)cc2c1NCc1cccnc1,13.4,?,?,-9.2%,9.8%,?
CSc1ccc(C2c3c(-c4ccccc4O)n[nH]c3C(=O)N2Cc2ccncc2)cc1 (configuration not stated),-4.5,18.4µM*,/,/,/,23.1µM*
CCCCn1nnnc1C(c1ccccc1)N1CCN(c2c(Cl)cncc2Cl)CC1 (configuration not stated),1.7,16.4µM*,0.2,/,/,?
CC(C)CNc1ncnc2c1ncn2[C@H]1CN(Cc2cccc3ccccc23)C[C@@H](CO)O1,-2.5,?,-15.5,/,/,18.4µM*
O=C(/C=C/c1ccco1)NCc1ccccn1,3.1,?,-10.7,1.7%,4.47µM*,-19.1%
Cc1ccc(N(CCC#N)C(=O)CN(C)CC(=O)Nc2ccccc2Cl)cc1,-0.7,/,/,/,/,/
O=C1CCCN1CCCNc1nc(NCc2ccccc2)nc2ccsc12,-7.6,18.4µM*,?,/,/,18.4µM*
CCOCCCn1c(SCC(=O)Nc2oc(C)c3c(C)n[nH]c(=O)c23)nc2ccccc2c1=O,10.5,?,-24.7,/,/,23.1µM*
CCOC(=O)c1ccc(N2C(=O)CC(N(C)CCc3ccc(OC)c(OC)c3)C2=O)cc1 (configuration not stated),-1.0,?,4.1,/,1.9%[0.365 µM],16.4µM*
Cn1c(N)c(C(=O)CSc2ccc3c(c2)OCCO3)c(=O)n(C)c1=O,-1.2,18.4µM*,1.0,?,?,18.4µM*
COc1ccc(NC(=O)C(c2ccccc2)N(C)C(=O)c2ccc(=O)[nH]c2)cc1 (configuration not stated),-3.8,1.5%,10.6,2.5%,-0.1%,-0.4%
CCn1c(CNc2ccc(Cl)cc2)nnc1SCCN1CCCCC1,-2.3,18.4µM*,-5.0,-5.1%,10.2%,20.6µM*
CC(=O)Nc1ncc2c(n1)CC(c1ccc(C(C)(C)C)cc1)CC2=O (configuration not stated),-6.7,/,/,/,/,/
O=Cc1ccc(Oc2ccc([N+](=O)[O-])cc2C(F)(F)F)cc1,-11.1,/,/,/,/,/
COc1cc2c(cc1OC)CN(C(=O)c1oc3ccccc3c1C)CC2,4.9,23.1µM*,-10.7,-2.3%,13.7%,20.6µM*
CC(C)CCC(C)NC(=O)Cc1coc(-c2ccccc2)n1 (configuration not stated),-0.5,/,/,/,/,/
CCOc1ccc(OCC(=O)Nc2ccc(N3CCCCC3)cc2)cc1,-0.6,-9.9%,-3.8,-11.7%,-2.2%,-2.3%
Cn1c(=N)n(CC(=O)c2ccc(Br)cc2)c2ccccc21,1.7,18.4µM*,/,/,/,20.6µM*
CCOc1ccc(Nc2cc(C)nc(N3CCOCC3)n2)cc1,-2.8,?,1.7,-4.5%,22.6%,-25.1%
SMILES,LDHA block,TDP1 cell noCPT,IL-1B inflam inh,VP16 counter,RORg inh,TDP1 cell CPT
CCOc1ccc(NS(=O)(=O)c2ccc3c(c2)N(CC(=O)OC)C(=O)CS3)cc1,-4.5,/,/,/,/,/
Cc1ccc2nc(C)cc(C(=O)NCCCOC(C)C)c2c1,-14.7,/,/,/,/,/
CCOC(=O)N1CCN(CC(=O)N2c3ccccc3Sc3ccccc32)CC1,-15.4,?,2.2,6.3%,-3.4%,?
Cc1ccc(/C=C/C(=O)N2CCCC(C)C2)cc1 (configuration not stated),-5.2,?,4.5,?,?,-7.1%
CCCNc1ccc(S(=O)(=O)N(C(C)C)C(C)C)cn1,2.5,?,10.4,9.1%,17.0%,-4.6%
O=[N+]([O-])c1cccc2nc(/C=C/c3ccccc3OC(F)F)ccc12,5.6,/,/,/,/,/
Cc1cccc(SCc2noc(C(=O)NC(C)C)c2C(=O)O)c1,-0.9,12.7%,16.6,15.8µM*,?,-3.8%
CCCn1c2ccccc2c2nnc(SCc3ccc(F)cc3)nc21,6.6,/,/,/,/,/
Cc1ccc(NC(=O)C2CCN(C(=O)c3cccs3)CC2)cc1,-5.8,-5.0%,-6.0,6.3%,11.5%,2.3%
O=C(Nc1ccccc1)C1Cc2c(-c3ccc(Cl)cc3)ccnc2O1 (configuration not stated),1.5,?,-50.7*,/,/,?
CCc1ccc(-c2nc(CSCC(=O)N3CCN(c4ccccn4)CC3)c(C)o2)cc1,-4.0,18.4µM*,?,12.6µM*,?,23.1µM*
COc1ccc(-n2nc3c(N4CCC(C(=O)NCc5cccc(F)c5)CC4)nnc(C)c3c2C)cc1,-8.6,10.3µM*,/,/,/,9.2µM*
COc1ccccc1Oc1ccc(S(=O)(=O)NCc2ccccn2)cc1,-8.0,14.1µM*,-4.0,-15.7%,-10.5%,?
COc1ccc(-c2c(C#N)c(N)nc3c2CN(C)CC3)c(OC)c1,-10.5,/,/,/,/,/
COc1ccc(CCNC(=O)c2ccc3c(SCC(=O)O)c4c(nc3c2)CCCC4)cc1OC,2.0,11.6%,-2.2,-5.3%,36.1%,0.4%
COc1ccc(-n2c(=S)[nH]c3cc(C(=O)Nc4ccc(F)cc4)ccc3c2=O)c(OC)c1,-3.2,?,?,17.8µM*,10µM*,16.4µM*
COCCNc1nc2c(c(=O)n(Cc3cccc(Br)c3)c(=O)n2C)n1C,-9.7,23.1µM*,25.8,12.0%,3.0%,?

# Screening results as filed in PubChem.
